# Data: PMC7862700, “An all-to-all approach to the identification of sequence-specific readers for epigenetic DNA modifications on cytosine”
# Experiments:
# Test in all cases: DAPPL (digital affinity profiling via proximity ligation, sequencing); 10 mM Tris-HCl pH 7.5, 50 mM NaCl, 1 mM DTT, 4% glycerol, room temperature, 30 min; GST-TFs on glutathione beads, 16-mer random dsDNA library, 0.1% formaldehyde crosslink after washing; high values mean tight binding
# FLI1 = target: T1, FLI1 (Homo sapiens, UniProt Q01543 1-452); conditions: protein: recombinant; tags: N-terminal GST; dsDNA, one strand shown
# T1 sequence: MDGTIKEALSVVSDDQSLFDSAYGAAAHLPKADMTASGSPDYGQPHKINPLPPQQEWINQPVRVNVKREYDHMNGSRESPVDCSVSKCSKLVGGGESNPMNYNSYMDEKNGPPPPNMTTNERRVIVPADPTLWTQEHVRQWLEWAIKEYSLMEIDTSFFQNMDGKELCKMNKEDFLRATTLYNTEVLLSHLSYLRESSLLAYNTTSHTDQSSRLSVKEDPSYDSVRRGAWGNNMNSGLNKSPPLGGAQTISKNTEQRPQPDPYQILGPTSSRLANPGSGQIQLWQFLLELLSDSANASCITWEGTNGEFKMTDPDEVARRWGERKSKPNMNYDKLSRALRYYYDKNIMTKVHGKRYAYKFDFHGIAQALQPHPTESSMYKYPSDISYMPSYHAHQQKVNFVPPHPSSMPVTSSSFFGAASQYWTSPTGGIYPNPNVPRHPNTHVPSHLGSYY
# In short: (§1)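 Binding signal is defined as a hexamer's read frequency for one factor over its frequency for the tag-only sample. To obtain reads, GST-fused human transcription factors were expressed in yeast, captured on glutathione beads, barcoded with DNA and pooled with that sample. Pools met 200 nmole of a 16-mer random double-stranded DNA library in Tris/NaCl/DTT/glycerol buffer for 30 min at room temperature before washing, 0.1% formaldehyde crosslinking, proximity ligation (BsaI/T4 ligase, 1 h, 37 °C), PCR and Illumina NextSeq500 sequencing.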
# ELK1 = target: T2, ELK1 (Homo sapiens, UniProt P19419 1-428); conditions: protein: recombinant; tags: N-terminal GST; dsDNA, one strand shown
# T2 sequence: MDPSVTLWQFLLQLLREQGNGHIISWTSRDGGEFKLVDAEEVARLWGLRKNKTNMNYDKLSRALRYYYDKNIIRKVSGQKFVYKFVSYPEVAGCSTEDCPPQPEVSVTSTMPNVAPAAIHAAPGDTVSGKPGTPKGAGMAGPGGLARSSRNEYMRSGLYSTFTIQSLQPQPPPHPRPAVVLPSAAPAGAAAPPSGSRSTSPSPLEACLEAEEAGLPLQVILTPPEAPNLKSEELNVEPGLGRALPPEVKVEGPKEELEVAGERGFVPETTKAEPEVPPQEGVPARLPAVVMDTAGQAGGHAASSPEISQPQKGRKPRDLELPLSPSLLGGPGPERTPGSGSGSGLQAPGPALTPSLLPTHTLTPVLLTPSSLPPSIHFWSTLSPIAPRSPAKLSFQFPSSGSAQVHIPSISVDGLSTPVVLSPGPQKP
# In short: as §1
# GABPA = target: T3, GABPA (Homo sapiens, UniProt Q06546 1-454); conditions: protein: recombinant; tags: N-terminal GST; dsDNA, one strand shown
# T3 sequence: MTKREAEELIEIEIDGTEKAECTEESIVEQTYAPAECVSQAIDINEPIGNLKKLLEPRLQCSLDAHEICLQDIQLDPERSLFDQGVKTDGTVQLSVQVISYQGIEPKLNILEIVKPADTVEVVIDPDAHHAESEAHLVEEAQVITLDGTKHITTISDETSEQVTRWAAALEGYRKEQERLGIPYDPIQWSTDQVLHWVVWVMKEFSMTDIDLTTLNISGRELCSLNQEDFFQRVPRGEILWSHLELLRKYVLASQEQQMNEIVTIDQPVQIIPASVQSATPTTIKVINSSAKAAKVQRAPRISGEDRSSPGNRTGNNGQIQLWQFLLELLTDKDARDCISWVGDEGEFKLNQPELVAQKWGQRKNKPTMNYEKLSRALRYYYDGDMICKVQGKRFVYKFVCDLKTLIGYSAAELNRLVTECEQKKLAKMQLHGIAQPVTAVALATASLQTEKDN
# In short: as §1
# ERG = target: T4, ERG (Homo sapiens, UniProt P11308 1-479); conditions: protein: recombinant; tags: N-terminal GST; dsDNA, one strand shown
# T4 sequence: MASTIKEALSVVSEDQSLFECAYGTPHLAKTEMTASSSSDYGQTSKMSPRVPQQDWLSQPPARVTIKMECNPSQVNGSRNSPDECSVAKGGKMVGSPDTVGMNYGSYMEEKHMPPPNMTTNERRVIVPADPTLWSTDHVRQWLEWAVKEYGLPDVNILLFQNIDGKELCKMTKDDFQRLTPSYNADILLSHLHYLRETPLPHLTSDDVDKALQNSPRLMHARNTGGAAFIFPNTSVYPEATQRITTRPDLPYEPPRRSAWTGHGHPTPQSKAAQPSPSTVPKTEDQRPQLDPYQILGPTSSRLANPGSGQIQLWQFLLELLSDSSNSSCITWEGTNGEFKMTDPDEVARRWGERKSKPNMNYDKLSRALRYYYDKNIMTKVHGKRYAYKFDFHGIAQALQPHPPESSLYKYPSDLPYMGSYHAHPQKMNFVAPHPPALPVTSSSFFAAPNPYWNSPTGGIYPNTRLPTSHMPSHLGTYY
# In short: as §1
# ELF1 = ELF1 (Homo sapiens, UniProt P32519 1-619); conditions: protein: recombinant; tags: N-terminal GST; dsDNA, one strand shown
# In short: as §1
# EHF = target: T5, EHF (Homo sapiens, UniProt Q9NZC4 1-300); conditions: protein: recombinant; tags: N-terminal GST; dsDNA, one strand shown
# T5 sequence: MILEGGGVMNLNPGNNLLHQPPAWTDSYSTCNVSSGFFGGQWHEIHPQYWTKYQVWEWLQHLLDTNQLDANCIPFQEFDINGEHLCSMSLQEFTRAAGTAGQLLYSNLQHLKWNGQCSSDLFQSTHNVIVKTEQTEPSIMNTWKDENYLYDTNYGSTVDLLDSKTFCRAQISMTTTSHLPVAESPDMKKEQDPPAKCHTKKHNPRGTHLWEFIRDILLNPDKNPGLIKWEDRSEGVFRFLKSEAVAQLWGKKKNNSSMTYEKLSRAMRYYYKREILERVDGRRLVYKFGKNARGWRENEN
# In short: as §1
# SPI1 = SPI1 (Homo sapiens, UniProt P17947 1-270); conditions: protein: recombinant; tags: N-terminal GST; dsDNA, one strand shown
# In short: as §1
# SPIB = SPIB (Homo sapiens, UniProt Q01892 1-262); conditions: protein: recombinant; tags: N-terminal GST; dsDNA, one strand shown
# In short: as §1
# ELK3 = target: T6, ELK3 (Homo sapiens, UniProt P41970 1-407); conditions: protein: recombinant; tags: N-terminal GST; dsDNA, one strand shown
# T6 sequence: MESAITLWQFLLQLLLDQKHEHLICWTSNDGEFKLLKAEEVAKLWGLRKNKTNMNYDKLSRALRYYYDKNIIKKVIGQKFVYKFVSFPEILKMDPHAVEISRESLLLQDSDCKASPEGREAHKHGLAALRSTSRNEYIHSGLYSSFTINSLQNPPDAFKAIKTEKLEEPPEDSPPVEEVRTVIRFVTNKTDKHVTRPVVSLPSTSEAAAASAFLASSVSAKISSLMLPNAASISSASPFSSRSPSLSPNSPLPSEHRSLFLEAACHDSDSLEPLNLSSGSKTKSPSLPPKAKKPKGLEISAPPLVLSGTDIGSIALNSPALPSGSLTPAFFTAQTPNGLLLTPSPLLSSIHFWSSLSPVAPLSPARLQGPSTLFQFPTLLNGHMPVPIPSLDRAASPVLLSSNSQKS
# In short: as §1
# FEV = target: T7, FEV (Homo sapiens, UniProt Q99581 1-238); conditions: protein: recombinant; tags: N-terminal GST; dsDNA, one strand shown
# T7 sequence: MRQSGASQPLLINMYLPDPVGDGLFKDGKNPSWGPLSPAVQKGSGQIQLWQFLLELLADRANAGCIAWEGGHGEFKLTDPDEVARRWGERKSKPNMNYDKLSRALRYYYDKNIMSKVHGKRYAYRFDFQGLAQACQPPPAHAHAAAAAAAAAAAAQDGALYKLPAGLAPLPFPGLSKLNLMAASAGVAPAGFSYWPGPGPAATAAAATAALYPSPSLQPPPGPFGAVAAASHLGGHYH
# In short: as §1
# ETV5 = ETV5 (Homo sapiens, UniProt P41161 1-510); conditions: protein: recombinant; tags: N-terminal GST; dsDNA, one strand shown
# In short: as §1
# HSF1 = HSF1 (Homo sapiens, UniProt Q00613 1-529); conditions: protein: recombinant; tags: N-terminal GST; chain copies: 3; dsDNA, one strand shown
# In short: as §1
# SPIC = target: T8, SPIC (Homo sapiens, UniProt Q8N5J4 1-248); conditions: protein: recombinant; tags: N-terminal GST; dsDNA, one strand shown
# T8 sequence: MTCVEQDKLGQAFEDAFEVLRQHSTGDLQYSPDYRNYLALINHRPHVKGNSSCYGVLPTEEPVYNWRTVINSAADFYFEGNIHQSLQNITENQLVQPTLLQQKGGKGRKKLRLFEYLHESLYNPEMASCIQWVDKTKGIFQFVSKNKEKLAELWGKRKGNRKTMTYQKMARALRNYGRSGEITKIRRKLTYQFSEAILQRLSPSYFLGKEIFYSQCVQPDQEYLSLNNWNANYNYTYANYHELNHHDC
# In short: as §1
# ELF4 = ELF4 (Homo sapiens, UniProt Q99607 1-663); conditions: protein: recombinant; tags: N-terminal GST; dsDNA, one strand shown
# In short: as §1
# ELK4 = target: T9, ELK4 (Homo sapiens, UniProt P28324-2 1-405); conditions: protein: recombinant; tags: N-terminal GST; dsDNA, one strand shown
# T9 sequence: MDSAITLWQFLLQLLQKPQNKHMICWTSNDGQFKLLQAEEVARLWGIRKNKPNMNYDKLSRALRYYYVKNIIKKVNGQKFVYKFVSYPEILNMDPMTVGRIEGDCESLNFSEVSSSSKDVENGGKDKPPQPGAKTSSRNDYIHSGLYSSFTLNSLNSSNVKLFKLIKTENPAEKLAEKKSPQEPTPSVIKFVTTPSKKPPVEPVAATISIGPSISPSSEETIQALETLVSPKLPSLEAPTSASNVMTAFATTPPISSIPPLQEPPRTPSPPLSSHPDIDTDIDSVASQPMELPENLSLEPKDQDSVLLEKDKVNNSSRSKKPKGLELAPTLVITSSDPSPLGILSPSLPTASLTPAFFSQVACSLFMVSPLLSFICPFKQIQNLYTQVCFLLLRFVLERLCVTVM
# In short: as §1
# ETV2 = target: T10, ETV2 (Homo sapiens, UniProt O00321 1-342); conditions: protein: recombinant; tags: N-terminal GST; dsDNA, one strand shown
# T10 sequence: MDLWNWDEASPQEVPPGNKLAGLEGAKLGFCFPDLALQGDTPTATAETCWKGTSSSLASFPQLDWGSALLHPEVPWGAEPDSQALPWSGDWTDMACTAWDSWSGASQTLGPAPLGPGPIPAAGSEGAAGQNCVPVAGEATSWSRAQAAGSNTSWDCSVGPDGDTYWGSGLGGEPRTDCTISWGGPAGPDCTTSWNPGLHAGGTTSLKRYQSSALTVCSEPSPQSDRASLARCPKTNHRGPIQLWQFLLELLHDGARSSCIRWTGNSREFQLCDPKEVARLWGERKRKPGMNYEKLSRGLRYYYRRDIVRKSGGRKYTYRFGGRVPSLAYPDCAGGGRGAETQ
# In short: as §1
# ELF3 = target: T11, ELF3 (Homo sapiens, UniProt P78545 1-371); conditions: protein: recombinant; tags: N-terminal GST; dsDNA, one strand shown
# T11 sequence: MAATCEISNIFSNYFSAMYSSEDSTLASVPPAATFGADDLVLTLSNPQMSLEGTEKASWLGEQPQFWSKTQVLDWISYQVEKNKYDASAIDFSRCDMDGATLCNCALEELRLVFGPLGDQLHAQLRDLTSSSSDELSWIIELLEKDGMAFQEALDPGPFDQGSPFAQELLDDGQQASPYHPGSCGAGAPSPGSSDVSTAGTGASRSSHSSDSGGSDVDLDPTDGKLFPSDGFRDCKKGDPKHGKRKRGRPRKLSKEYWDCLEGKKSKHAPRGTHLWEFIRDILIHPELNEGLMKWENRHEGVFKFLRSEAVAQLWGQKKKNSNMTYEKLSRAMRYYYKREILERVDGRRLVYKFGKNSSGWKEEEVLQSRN
# In short: as §1
# CRX = CRX (Homo sapiens, UniProt O43186 1-299); conditions: protein: recombinant; tags: N-terminal GST; dsDNA, one strand shown
# In short: as §1
# ETV1 = ETV1 (Homo sapiens, UniProt P50549 1-477); conditions: protein: recombinant; tags: N-terminal GST; dsDNA, one strand shown
# In short: as §1
# Chain of CRX (O43186 whole entry): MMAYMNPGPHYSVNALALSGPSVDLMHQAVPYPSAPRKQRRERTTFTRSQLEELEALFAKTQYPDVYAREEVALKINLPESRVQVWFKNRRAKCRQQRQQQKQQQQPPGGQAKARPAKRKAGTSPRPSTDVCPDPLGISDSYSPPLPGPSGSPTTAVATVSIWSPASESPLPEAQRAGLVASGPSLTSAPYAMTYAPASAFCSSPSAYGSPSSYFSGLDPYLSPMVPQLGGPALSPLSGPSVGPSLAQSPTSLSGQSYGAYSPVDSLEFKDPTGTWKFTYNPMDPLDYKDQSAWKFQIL
# Chain of HSF1 (Q00613 whole entry): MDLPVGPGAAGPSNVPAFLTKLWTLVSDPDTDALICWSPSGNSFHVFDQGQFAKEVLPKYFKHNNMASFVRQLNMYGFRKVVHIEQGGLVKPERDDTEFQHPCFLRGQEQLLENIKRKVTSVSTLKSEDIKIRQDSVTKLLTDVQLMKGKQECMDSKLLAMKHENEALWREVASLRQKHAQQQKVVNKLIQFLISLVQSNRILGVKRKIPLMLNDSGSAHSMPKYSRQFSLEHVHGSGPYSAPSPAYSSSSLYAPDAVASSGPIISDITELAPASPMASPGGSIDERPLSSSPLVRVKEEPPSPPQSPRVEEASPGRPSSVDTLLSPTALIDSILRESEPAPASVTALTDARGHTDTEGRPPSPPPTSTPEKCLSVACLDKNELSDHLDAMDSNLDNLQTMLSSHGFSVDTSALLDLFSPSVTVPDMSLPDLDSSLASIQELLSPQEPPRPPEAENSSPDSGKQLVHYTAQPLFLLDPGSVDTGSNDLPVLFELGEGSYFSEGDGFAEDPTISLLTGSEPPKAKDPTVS
# Chain of ELF4 (Q99607 whole entry): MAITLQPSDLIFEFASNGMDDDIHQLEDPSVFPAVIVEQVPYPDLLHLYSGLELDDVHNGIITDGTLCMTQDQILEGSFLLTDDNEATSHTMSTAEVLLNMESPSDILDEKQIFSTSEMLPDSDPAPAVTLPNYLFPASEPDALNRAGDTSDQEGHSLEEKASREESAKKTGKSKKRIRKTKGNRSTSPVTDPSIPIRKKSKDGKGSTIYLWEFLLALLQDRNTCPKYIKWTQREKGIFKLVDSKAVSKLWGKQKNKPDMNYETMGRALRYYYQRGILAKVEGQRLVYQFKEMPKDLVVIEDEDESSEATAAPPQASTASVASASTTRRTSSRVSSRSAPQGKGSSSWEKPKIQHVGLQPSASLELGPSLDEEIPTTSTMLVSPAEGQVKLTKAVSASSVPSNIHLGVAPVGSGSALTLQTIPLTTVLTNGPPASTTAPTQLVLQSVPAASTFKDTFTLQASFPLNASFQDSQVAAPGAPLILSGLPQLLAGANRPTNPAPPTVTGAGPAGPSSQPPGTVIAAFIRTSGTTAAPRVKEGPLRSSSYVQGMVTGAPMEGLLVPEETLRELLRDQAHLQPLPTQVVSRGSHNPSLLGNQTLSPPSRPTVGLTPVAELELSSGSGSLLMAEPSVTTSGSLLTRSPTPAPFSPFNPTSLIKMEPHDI
# Chain of ELF1 (P32519 whole entry): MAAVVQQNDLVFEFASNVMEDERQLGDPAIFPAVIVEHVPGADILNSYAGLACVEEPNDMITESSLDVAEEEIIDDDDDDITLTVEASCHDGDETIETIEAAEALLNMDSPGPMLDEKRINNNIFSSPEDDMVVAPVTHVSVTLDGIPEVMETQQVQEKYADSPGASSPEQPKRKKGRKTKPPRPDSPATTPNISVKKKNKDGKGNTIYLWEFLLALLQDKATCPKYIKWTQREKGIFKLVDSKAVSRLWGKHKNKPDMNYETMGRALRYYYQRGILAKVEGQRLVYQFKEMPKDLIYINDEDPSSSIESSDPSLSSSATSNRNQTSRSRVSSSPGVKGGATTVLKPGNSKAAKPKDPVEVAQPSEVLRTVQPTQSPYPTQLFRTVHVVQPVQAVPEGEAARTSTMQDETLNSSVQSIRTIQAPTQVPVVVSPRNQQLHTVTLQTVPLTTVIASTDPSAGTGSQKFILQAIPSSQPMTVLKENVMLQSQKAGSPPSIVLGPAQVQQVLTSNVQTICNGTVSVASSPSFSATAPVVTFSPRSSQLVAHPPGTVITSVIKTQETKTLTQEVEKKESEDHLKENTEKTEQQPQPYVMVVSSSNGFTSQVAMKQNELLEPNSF
# Chain of ETV5 (P41161 whole entry): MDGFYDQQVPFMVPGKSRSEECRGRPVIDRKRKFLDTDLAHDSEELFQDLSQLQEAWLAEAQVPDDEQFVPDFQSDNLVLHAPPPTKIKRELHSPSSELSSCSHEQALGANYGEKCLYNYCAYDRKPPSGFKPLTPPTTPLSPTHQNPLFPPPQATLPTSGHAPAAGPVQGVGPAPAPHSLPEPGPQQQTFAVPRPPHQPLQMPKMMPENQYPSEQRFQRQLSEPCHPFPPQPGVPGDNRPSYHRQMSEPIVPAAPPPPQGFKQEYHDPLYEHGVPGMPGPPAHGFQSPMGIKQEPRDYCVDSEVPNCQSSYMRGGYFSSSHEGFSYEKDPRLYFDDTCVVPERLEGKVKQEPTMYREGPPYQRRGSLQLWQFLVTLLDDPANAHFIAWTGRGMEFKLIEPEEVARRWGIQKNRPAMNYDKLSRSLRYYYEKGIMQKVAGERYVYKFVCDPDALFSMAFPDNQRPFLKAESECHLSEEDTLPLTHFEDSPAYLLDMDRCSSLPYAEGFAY
# Chain of SPIB (Q01892 whole entry): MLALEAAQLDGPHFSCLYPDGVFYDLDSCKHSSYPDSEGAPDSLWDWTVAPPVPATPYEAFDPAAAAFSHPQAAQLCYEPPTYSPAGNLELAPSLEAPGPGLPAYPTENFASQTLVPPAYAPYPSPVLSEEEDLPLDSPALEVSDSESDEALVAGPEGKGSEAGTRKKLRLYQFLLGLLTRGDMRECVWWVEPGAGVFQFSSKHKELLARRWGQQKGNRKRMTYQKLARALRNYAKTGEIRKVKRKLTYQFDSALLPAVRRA
# Chain of ETV1 (P50549 whole entry): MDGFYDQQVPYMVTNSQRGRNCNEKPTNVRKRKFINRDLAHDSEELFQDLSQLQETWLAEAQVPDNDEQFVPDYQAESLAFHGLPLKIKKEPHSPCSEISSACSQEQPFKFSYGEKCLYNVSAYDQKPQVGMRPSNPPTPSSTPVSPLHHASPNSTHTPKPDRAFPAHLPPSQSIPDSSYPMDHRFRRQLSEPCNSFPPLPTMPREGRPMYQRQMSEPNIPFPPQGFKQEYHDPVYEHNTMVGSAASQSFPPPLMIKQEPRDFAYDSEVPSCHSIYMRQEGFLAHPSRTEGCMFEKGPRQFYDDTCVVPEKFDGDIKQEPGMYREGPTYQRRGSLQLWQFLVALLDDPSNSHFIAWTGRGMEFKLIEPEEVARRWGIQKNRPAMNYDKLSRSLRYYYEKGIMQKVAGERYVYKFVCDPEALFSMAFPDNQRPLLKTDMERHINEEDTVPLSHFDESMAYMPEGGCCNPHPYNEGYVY
sequence,measurement,setting,value
TATTAT,binding signal,FLI1,"1.3 fold enrichment (6-mer frequency, TF over GST control)"
same,binding signal,ELK1,"1.27 fold enrichment (6-mer frequency, TF over GST control)"
same,binding signal,GABPA,"1.21 fold enrichment (6-mer frequency, TF over GST control)"
same,binding signal,ERG,"1.25 fold enrichment (6-mer frequency, TF over GST control)"
same,binding signal,ELF1,"1.25 fold enrichment (6-mer frequency, TF over GST control)"
same,binding signal,EHF,"1.25 fold enrichment (6-mer frequency, TF over GST control)"
same,binding signal,SPI1,"1.2 fold enrichment (6-mer frequency, TF over GST control)"
same,binding signal,SPIB,"1.24 fold enrichment (6-mer frequency, TF over GST control)"
same,binding signal,ELK3,"1.12 fold enrichment (6-mer frequency, TF over GST control)"
same,binding signal,FEV,"1.12 fold enrichment (6-mer frequency, TF over GST control)"
same,binding signal,ETV5,"1.3 fold enrichment (6-mer frequency, TF over GST control)"
same,binding signal,HSF1,"1.69 fold enrichment (6-mer frequency, TF over GST control)"
same,binding signal,SPIC,"1.35 fold enrichment (6-mer frequency, TF over GST control)"
same,binding signal,ELF4,"1.27 fold enrichment (6-mer frequency, TF over GST control)"
same,binding signal,ELK4,"1.35 fold enrichment (6-mer frequency, TF over GST control)"
same,binding signal,ETV2,"1.32 fold enrichment (6-mer frequency, TF over GST control)"
same,binding signal,ELF3,"1.3 fold enrichment (6-mer frequency, TF over GST control)"
same,binding signal,CRX,"2.4 fold enrichment (6-mer frequency, TF over GST control)"
same,binding signal,ETV1,"1.26 fold enrichment (6-mer frequency, TF over GST control)"
